Assay [1] addresses Sphingosine kinase 1 (Homo sapiens) (UniProt Q9NYA1). The note with it: at 1 µM.
In assay [2] the target is T1, Sphingosine kinase 2 (Homo sapiens) (UniProt Q9NRA0).
T1 sequence (whole entry): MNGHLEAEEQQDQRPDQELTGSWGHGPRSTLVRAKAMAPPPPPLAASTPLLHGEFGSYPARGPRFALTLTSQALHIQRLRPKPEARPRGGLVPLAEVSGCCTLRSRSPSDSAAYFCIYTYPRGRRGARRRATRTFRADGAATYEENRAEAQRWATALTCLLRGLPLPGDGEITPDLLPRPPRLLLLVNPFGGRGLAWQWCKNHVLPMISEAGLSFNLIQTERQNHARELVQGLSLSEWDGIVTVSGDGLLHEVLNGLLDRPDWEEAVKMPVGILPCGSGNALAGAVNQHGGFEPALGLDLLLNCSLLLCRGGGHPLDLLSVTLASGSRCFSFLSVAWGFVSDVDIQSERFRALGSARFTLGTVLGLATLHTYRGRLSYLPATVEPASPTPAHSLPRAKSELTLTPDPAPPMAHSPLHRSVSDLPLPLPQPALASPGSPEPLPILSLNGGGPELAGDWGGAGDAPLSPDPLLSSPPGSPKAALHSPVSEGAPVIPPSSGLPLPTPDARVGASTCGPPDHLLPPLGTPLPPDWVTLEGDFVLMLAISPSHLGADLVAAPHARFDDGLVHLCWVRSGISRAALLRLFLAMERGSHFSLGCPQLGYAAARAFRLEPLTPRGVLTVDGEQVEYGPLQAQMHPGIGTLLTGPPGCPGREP
The note with it: at 0.1 µM.

For assay [3], the target named is T1, Sphingosine kinase 2 (Homo sapiens). The note with it: at 1 µM.
For assay [4], the target named is Casein kinase II subunit alpha (Homo sapiens) (UniProt P68400). The note with it: at 0.1 µM.
Assay [5] has the same target. The note with it: at 1 µM.
The target of assay [6] is T2, Inhibitor of nuclear factor kappa-B kinase subunit alpha (Homo sapiens) (UniProt O15111).
T2 sequence (whole entry): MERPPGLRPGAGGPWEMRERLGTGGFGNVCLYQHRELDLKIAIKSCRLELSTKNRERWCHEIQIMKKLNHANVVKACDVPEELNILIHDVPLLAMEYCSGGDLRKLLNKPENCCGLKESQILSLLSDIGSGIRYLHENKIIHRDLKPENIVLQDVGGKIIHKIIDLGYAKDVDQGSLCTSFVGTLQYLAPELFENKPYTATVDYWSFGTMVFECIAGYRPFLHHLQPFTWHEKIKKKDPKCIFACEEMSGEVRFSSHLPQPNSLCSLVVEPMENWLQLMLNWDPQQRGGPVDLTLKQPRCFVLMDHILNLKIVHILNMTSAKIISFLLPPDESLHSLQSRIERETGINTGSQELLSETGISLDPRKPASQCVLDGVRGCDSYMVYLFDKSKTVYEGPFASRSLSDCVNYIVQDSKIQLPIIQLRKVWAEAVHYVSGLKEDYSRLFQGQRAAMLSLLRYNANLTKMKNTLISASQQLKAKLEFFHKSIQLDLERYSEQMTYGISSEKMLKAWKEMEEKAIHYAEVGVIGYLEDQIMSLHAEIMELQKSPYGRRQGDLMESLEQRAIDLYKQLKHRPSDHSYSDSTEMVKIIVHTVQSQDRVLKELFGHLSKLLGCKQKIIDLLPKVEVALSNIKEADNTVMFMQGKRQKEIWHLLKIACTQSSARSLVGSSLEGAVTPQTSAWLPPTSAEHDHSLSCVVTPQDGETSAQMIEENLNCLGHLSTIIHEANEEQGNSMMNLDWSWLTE
The note with it: at 0.1 µM.

In assay [7] the target is T2, Inhibitor of nuclear factor kappa-B kinase subunit alpha (Homo sapiens). The note with it: at 1 µM.
Assay [8] has as its target T3, Inhibitor of nuclear factor kappa-B kinase subunit beta (Homo sapiens) (UniProt O14920).
T3 sequence (whole entry): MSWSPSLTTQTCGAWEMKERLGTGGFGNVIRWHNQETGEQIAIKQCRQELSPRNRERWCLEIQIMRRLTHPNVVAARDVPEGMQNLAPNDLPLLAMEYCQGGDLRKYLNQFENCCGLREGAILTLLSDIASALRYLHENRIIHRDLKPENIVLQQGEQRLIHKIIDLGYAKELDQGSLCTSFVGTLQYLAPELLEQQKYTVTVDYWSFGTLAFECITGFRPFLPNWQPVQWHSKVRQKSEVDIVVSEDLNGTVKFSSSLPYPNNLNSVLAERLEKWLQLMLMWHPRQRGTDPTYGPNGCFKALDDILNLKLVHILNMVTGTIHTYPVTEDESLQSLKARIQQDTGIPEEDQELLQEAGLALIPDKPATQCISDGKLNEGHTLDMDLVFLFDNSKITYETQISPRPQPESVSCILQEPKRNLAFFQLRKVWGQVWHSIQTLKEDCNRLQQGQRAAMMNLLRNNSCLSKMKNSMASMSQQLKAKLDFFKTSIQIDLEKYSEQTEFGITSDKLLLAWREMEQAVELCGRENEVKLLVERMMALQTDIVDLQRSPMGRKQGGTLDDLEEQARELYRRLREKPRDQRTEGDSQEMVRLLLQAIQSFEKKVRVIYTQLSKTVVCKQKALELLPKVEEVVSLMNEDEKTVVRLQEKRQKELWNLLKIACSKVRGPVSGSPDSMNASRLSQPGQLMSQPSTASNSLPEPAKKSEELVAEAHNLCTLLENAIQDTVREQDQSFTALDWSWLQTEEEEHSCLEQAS
The note with it: at 0.1 µM.

The target in assay [9] is T3, Inhibitor of nuclear factor kappa-B kinase subunit beta (Homo sapiens). The note with it: at 1 µM.
In assay [10] the target is T4, Inhibitor of nuclear factor kappa-B kinase subunit epsilon (Homo sapiens) (UniProt Q14164).
T4 sequence (whole entry): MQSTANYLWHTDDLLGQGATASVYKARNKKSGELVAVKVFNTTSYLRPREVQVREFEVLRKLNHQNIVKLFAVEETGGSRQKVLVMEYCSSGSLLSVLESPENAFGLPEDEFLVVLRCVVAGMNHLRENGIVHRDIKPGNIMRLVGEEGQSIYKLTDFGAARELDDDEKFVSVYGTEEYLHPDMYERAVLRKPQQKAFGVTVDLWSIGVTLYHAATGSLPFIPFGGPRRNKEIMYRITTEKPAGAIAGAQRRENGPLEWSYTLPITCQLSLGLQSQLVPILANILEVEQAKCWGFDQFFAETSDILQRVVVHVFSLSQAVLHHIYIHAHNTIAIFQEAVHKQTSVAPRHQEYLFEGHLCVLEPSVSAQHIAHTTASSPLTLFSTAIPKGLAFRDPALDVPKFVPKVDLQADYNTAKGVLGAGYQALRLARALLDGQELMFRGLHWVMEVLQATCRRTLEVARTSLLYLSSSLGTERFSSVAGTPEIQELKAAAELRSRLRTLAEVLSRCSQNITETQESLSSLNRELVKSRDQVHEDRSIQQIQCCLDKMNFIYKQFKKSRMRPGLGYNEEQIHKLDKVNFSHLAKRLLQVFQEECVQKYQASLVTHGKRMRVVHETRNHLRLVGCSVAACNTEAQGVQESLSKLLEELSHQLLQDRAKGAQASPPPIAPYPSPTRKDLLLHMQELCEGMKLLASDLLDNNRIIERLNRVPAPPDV
The note with it: at 0.1 µM.

Assay [11] addresses T4, Inhibitor of nuclear factor kappa-B kinase subunit epsilon (Homo sapiens). The note with it: at 1 µM.
For assay [12], the target named is T5, Serine/threonine-protein kinase Nek1 (Homo sapiens) (UniProt Q96PY6).
T5 sequence (whole entry): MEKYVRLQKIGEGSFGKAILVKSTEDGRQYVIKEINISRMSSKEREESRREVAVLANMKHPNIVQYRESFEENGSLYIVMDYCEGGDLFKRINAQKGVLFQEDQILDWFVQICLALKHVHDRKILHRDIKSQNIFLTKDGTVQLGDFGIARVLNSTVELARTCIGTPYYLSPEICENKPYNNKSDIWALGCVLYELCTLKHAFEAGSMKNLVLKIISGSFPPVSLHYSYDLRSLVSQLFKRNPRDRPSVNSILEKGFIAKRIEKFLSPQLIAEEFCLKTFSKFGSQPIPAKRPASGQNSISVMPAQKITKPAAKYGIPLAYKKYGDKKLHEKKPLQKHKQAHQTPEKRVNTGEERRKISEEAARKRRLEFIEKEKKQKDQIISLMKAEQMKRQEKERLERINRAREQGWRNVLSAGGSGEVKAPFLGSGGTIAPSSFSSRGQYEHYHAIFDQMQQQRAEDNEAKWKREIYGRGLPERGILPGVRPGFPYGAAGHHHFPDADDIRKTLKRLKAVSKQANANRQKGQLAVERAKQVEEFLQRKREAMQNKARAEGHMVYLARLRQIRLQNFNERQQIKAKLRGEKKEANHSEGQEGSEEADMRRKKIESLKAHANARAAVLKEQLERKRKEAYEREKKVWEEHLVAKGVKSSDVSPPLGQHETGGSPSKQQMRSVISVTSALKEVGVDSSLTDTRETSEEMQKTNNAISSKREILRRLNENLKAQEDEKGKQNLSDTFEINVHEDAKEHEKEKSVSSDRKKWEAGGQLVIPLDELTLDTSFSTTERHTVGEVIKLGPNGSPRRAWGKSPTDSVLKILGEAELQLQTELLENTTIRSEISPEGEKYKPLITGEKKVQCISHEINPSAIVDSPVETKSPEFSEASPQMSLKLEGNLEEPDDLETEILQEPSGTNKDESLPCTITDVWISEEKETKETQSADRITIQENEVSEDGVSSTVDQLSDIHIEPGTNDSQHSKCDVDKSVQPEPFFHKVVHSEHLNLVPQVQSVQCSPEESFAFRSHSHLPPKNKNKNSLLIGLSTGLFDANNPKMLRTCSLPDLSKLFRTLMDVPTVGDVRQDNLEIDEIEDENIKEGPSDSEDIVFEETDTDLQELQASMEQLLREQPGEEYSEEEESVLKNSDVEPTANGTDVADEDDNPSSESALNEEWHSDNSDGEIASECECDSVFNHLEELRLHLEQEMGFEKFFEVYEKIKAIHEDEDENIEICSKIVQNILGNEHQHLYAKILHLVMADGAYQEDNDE
The note with it: at 0.1 µM.

For assay [13], the target named is T5, Serine/threonine-protein kinase Nek1 (Homo sapiens). The note with it: at 1 µM.
Assay [14] addresses T6, Serine/threonine-protein kinase Nek2 (Homo sapiens) (UniProt P51955).
T6 sequence (whole entry): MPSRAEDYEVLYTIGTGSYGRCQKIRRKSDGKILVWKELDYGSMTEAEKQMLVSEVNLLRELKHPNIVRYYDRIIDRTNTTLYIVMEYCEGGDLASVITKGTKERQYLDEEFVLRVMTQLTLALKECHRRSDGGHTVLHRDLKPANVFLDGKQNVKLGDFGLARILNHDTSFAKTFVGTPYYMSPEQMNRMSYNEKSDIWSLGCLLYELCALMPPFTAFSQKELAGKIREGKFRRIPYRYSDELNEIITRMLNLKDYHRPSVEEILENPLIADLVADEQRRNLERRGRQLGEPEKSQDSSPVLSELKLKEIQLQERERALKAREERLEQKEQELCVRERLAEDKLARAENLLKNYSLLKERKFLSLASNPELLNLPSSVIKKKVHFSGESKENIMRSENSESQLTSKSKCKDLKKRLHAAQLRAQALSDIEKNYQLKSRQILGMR
The note with it: at 0.1 µM.

In assay [15] the target is T6, Serine/threonine-protein kinase Nek2 (Homo sapiens). The note with it: at 1 µM.
The target of assay [16] is Serine/threonine-protein kinase Nek6 (Homo sapiens) (UniProt Q9HC98). The note with it: at 0.1 µM.
The target is the same in assay [17]. The note with it: at 1 µM.
Assay [18] deals with Serine/threonine-protein kinase Nek7 (Homo sapiens) (UniProt Q8TDX7). The note with it: at 0.1 µM.
Assay [19] shares this target. The note with it: at 1 µM.

Molecules are shown by their SMILES.

Serine/threonine-protein kinase Nek7 (Homo sapiens), sequence (Q8TDX7 whole entry, looked up): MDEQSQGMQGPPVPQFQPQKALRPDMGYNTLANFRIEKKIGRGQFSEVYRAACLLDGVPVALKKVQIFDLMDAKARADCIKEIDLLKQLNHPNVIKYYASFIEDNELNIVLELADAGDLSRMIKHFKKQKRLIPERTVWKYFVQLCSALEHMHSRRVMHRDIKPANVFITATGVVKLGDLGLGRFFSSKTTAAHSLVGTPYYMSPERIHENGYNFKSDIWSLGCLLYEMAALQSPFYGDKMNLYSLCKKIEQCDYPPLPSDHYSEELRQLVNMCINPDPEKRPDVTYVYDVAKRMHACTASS
Serine/threonine-protein kinase Nek6 (Homo sapiens), sequence (Q9HC98 whole entry): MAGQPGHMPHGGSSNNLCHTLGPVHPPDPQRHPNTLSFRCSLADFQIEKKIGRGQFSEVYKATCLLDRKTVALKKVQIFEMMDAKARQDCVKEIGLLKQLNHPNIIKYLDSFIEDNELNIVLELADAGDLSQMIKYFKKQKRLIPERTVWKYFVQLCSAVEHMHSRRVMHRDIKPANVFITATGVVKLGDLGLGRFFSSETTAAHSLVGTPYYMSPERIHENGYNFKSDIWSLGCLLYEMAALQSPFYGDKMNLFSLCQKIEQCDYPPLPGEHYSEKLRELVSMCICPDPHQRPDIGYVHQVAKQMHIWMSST
Casein kinase II subunit alpha (Homo sapiens), sequence (P68400 whole entry, looked up): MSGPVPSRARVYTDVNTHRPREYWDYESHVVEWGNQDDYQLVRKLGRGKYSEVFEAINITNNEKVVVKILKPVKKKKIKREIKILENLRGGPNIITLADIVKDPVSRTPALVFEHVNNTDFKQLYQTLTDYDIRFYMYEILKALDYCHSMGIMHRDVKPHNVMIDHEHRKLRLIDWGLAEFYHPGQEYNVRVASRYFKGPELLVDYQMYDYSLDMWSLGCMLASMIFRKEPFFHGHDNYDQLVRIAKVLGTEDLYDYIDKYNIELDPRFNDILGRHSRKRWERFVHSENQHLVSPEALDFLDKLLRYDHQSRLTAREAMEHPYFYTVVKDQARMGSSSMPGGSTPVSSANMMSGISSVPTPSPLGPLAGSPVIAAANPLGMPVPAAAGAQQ
Sphingosine kinase 1 (Homo sapiens), sequence (Q9NYA1 whole entry): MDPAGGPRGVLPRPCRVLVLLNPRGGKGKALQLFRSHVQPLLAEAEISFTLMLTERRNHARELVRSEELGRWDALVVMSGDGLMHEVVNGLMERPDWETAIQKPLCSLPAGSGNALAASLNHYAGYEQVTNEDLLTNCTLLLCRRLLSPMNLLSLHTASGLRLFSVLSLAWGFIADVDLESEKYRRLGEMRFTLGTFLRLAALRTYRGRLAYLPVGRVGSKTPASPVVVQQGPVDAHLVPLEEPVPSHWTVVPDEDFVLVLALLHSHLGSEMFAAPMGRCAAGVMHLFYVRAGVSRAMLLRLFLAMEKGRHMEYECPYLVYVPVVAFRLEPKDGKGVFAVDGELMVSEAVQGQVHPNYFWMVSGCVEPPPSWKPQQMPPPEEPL

Broadly, the inhibition is the change of the read-out against control, counted positive when it falls. On to `CCn1c(-c2nonc2N)nc2c(C#CCN)ncc(OCCCN)c21`, for which the inhibition in [1] is -2.44%; in assay [2], 0.6%; in assay [3] it was -1.33%; in assay [4], -1.18%; in assay [5], 10.1%; in [6], -6.76%. For the same compound, the inhibition was -0.57% in [7]; -4.65% in assay [8]; 0.63% in assay [9]; 0.53% in assay [10]; 2.04% in [11]; -2.66% in [12]. Besides, the inhibition in [13] is -3.17%; in assay [14], -4.61%; in assay [15] it was -4.57%; in assay [16] it was -0.99%; in assay [17] it was -1.85%; in assay [18] it was -5.43%. Moreover, the inhibition in assay [19] is -9.67%.

The record behind these values is ChEMBL document CHEMBL1961873, “Compounds: GSK PKIS; Assays: Nanosyn kinase panel” (2012).
